# Test results taken from PubChem BioAssay (Tox21).
# Several values for one entry are separate records, joined by “and”; a condition that tells them apart may be missing. Equal values may be shown once. Activity calls are given as the source filed them. Unless noted, calls come from the whole dose curve; as a rule, active = well fitted curve in the direction sought with a large enough effect in the repeat runs; inconclusive = weak or mixed curves; inactive = no such curve, though single readings can be large; an effect the other way counts as inactive or inconclusive.
# Key:
# [1] = qHTS assay to identify small molecule antagonists of the thyroid receptor (TR) signaling pathway - cell viability counter screen (AID 743064); note: nearly all actives have a fitted effect of over 50% in size; note: potency is the fitted concentration of half-maximal effect
# In short: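 In-well cytotoxicity read by CellTiter-Fluor (30 min, 37 C) following 23.5 h exposure of GH3 cells bearing a TRE-luciferase sensor. Compounds were added alongside 1 nM (final) T3 to drive TR transactivation.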
# [2] = qHTS assay to identify small molecule antagonists of the thyroid receptor (TR) signaling pathway (AID 743065); note: nearly all actives have a fitted effect of over 55% in size; note: potency is the fitted concentration of half-maximal effect
# In short: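 GH3.TRE-Luc rat pituitary cells (two TREs driving luciferase) were dosed with compound, then stimulated with 1 nM T3 (final) for 23.5 h at 37 C. ONE-Glo luminescence was the read-out, with CellTiter-Fluor fluorescence as the cytotoxicity counter-screen.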
# [3] = test system: thyroid hormone receptor (rat, GH3 cells); assay: qHTS assay to identify small molecule agonists of the thyroid receptor (TR) signaling pathway (AID 743066; calls by dose curve)
# [4] = qHTS assay to identify small molecule antagonists of the estrogen receptor alpha (ER-alpha) signaling pathway - cell viability counter screen (AID 743074; calls by dose curve; note: nearly all actives have a fitted effect of over 45% in size; note: potency is the fitted concentration of half-maximal effect)
# [5] = qHTS assay to identify small molecule antagonists of the estrogen receptor alpha (ER-alpha) signaling pathway using the BG1 cell line - cell viability counter screen (AID 743081);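 note: compound given together with 17beta-estradiol as the ER stimulus; nearly all actives have a fitted effect of over 45% in size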; note: potency is the fitted concentration of half-maximal effect
# Aromatase (Homo sapiens) = Aromatase (Homo sapiens) (UniProt P11511); assay: qHTS assay to identify aromatase inhibitors (AID 743083); note: nearly all actives have a fitted effect of over 55% in size; note: potency is the fitted concentration of half-maximal effect
# Sequence of Aromatase (Homo sapiens) (P11511 whole entry, looked up): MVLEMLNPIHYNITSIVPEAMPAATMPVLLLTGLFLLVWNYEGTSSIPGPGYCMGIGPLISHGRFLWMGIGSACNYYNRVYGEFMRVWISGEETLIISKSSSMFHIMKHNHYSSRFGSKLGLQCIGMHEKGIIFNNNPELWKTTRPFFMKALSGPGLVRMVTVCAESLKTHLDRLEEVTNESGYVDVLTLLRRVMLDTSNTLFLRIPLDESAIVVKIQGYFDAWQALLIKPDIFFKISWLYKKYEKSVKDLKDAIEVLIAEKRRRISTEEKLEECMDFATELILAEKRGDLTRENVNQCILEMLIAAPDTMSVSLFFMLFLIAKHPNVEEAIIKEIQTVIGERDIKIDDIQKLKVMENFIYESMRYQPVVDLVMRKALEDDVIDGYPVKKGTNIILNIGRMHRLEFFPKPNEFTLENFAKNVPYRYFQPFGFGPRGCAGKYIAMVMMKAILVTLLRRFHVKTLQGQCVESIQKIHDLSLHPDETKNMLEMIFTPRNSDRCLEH
# [6] = molecular target: Estrogen receptor (Homo sapiens) (UniProt P03372); assay: qHTS assay to identify small molecule agonists of the estrogen receptor alpha (ER-alpha) signaling pathway (AID 743075; calls by dose curve; note: potency is the fitted concentration of half-maximal effect)
# Sequence of Estrogen receptor (Homo sapiens) (P03372 whole entry, looked up): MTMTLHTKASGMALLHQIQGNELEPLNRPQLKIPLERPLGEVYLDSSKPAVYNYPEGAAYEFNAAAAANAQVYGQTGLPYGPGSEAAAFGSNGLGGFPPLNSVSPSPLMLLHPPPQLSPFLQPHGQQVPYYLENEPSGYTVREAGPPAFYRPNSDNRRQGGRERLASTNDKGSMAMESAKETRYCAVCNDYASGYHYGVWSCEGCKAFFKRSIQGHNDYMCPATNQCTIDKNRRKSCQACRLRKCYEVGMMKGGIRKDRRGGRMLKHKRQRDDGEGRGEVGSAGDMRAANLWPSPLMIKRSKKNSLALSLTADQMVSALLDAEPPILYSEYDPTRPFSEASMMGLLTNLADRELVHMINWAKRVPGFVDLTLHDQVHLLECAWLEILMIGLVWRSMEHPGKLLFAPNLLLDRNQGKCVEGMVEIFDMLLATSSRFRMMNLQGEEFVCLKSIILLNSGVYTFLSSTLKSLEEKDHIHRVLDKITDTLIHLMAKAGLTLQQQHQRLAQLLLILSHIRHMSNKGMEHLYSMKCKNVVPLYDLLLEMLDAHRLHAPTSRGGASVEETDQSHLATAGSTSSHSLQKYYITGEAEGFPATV
# [7] = qHTS assay to identify small molecule antagonists of the estrogen receptor alpha (ER-alpha) signaling pathway using the BG1 cell line (AID 743080; calls by dose curve;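 note: BG1 cells stimulated with 17beta-estradiol alongside compound; nearly all actives have a fitted effect of over 25% in size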; note: potency is the fitted concentration of half-maximal effect); details: BG1Luc4E2 ERE-luciferase antagonist mode, luminescence; activity change, negative = inhibition: at 70.3 µM (top of the series)
# In short: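 Luminescence from a 4×ERE-luciferase reporter in BG1-Luc-4E2 cells served as read-out. Cells, pre-cultured 5 days in stripped-serum phenol-red-free medium, were exposed to compound with 17beta-estradiol co-stimulation for 21.5 h at 37 C.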
# [8] = molecular target: Estrogen receptor (Homo sapiens) (UniProt P03372); assay: qHTS assay to identify small molecule agonists of the estrogen receptor alpha (ER-alpha) signaling pathway using the BG1 cell line (AID 743079); details: BG1Luc4E2 cells, ERE-luciferase agonist, 22 h; activation: at 70.3 µM (top of the series); note: nearly all actives have a fitted effect of over 20% in size; note: potency is the fitted concentration of half-maximal effect
# [9] = molecular target: Estrogen receptor (Homo sapiens) (UniProt P03372); assay: qHTS assay to identify small molecule antagonists of the estrogen receptor alpha (ER-alpha) signaling pathway (AID 743069; active = well fitted curve in the direction sought with a large enough effect in the signal ratio in the repeat runs, not every such curve was filed as active; inconclusive = weak or mixed curves, or effect the other way; inactive = no such curve, though single readings can be large or run the other way; the % refers to the signal ratio; note: potency is the fitted concentration of half-maximal effect)
# In short: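 In this cell-based reporter format, GripTite HEK293 cells harbouring ER-alpha-UAS-bla were grown overnight with 2% charcoal-stripped FBS, dosed with DMSO-dissolved compounds, then challenged with 17beta-estradiol. After 18 hr at 37C, beta-lactamase activity was detected by FRET fluorescence.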
SMILES,Potency [1],Potency [2],Potency [3],Potency [4],Potency [5],Potency (Aromatase (Homo sapiens)),Potency [6],Potency [7],Potency [8],Potency [9]
Nc1ncnc2c1ncn2[C@@H]1O[C@H](COP(=O)(O)O)[C@@H](O)[C@H]1O,inactive,inactive,inactive,21.3 µM (active),inactive,inactive,–,–,–,–
CCNc1nc(NC(C)CC)nc(OC)n1 (centres undefined),inactive,inactive,inactive,inactive,inactive,inactive,–,–,–,–
CCCCCCCCCCCCCC[n+]1ccccc1,6.86 µM (active),2.43 µM (active),inactive,24.5 µM (active),–,6.11 µM (active),inactive,4.86 µM (active),–,–
c1ccc(Nc2cccc3ccccc23)cc1,69.5 µM (active),69.5 µM (active),inactive,inactive,inactive,43.8 µM (active) and 61.1 µM (active),44.2 µM [inconclusive] (active) and 17.4 µM [activator] (active),inactive,13.9 µM (active) and 9.69 µM (active),–
Cc1cccc(Br)c1,inactive,inactive,inactive,inactive,inactive,inactive,–,–,–,–
CCOC(=O)C1=C(C)NC(C)=C(C(=O)OCC)C1c1ccccc1/C=C/C(=O)OC(C)(C)C,13.3 µM (active),10.6 µM (active),–,inactive,inactive,–,6.74 µM [fluorescent] (active),33.5 µM (active),–,–
c1cc(OCC2CO2)cc(OCC2CO2)c1 (centres undefined),19.2 µM (active),7.63 µM (active),inactive,–,inactive,–,inactive,–,–,–
C=C[C@](C)(O)CC[C@@H]1[C@@]2(C)CCCC(C)(C)[C@@H]2CC[C@@]1(C)O,43.3 µM (active),43.3 µM (active),–,54.9 µM (active),inactive,54.5 µM (active),inactive,–,–,–
O=C(Nc1ccc(Cl)cc1)Nc1ccc(Cl)c(C(F)(F)F)c1,6.68 µM (active),5.31 µM (active),–,9.52 µM (active),inactive,10.6 µM (active),inactive,21.1 µM (active),–,–
O=C1C=CC(=O)N1c1ccccc1,4.86 µM (active),4.86 µM (active),inactive,–,–,10.9 µM (active),–,–,–,–
NC(=O)C(=O)N/N=C/c1ccc([N+](=O)[O-])o1,26.6 µM (active),21.1 µM (active),–,inactive,inactive,–,inactive,–,inactive,inactive
CC(C)(c1cc(Br)c(O)c(Br)c1)c1cc(Br)c(O)c(Br)c1,27.2 µM (active),27.2 µM (active) and 48.4 µM (active) and 51.6 µM (active),inactive,–,inactive,–,–,–,–,–
CCN(CC)CCCN(c1ccccc1)C1Cc2ccccc2C1,2.98 µM (active),2.11 µM (active),–,19 µM (active),29.8 µM (active),26.6 µM (active),inactive,–,–,–
CN1CCN(C2Cc3ccccc3Sc3ccc(Cl)cc32)CC1 (centres undefined),9.44 µM (active),9.44 µM (active),–,–,inactive,–,inactive,inactive,inactive,–
CCN(CC)CCOc1ccc(C(O)(Cc2ccc(Cl)cc2)c2ccc(C)cc2)cc1 (centres undefined),7.5 µM (active),7.5 µM (active),–,–,inactive,29.8 µM (active),inactive,inactive,–,23.9 µM [inconclusive] (active)
CC(C)(C)CC(C)(C)c1ccccc1O,19.4 µM (active),21.8 µM (active),–,49.2 µM (active),–,48.8 µM (active),22 µM [inconclusive] (active),–,1.38 µM (active),–
CCCCCCCCCCOCC(O)CN (centres undefined),5.96 µM (active),9.44 µM (active),–,inactive,inactive,33.5 µM (active),–,inactive,inactive,inactive
CCCCCCC(C)Nc1ccc(Nc2ccccc2)cc1 (centres undefined),61.1 µM (active),43.3 µM (active),inactive,–,inactive,inactive,–,–,–,–
CCCCCCCC/C=C\CCCCCCCC(=O)NCc1ccc(O)c(OC)c1,6.68 µM (active),6.68 µM (active),–,inactive,inactive,inactive,–,–,–,–
CNC(=O)c1cc(Oc2ccc(NC(=O)Nc3ccc(Cl)c(C(F)(F)F)c3)cc2)ccn1,9.44 µM (active),5.96 µM (active),–,21.3 µM (active),–,11.9 µM (active),inactive,–,–,6.01 µM [inconclusive] (active)
O=C1NC2CCCCN2C12CCN(CCCN1c3ccccc3CCc3ccc(Cl)cc31)CC2 (centres undefined),6.68 µM (active),8.41 µM (active),–,inactive,–,23.7 µM (active),inactive,–,–,–
CC=O,2.86 µM (active),1.28 µM (active),–,57.5 µM (active),32 µM (active),5.08 µM (active),–,1.61 µM (active),–,–
CCCOc1sc(C(=O)N2CCC(c3cc(CN)ccc3F)CC2)c(C)c1Br,6.28 µM (active),7.91 µM (active),–,44.9 µM (active),–,25 µM (active),–,–,–,–
CC(C(O)c1ccccc1)N(C)CCOC(c1ccccc1)c1ccccc1 (centres undefined),11.9 µM (active),16.8 µM (active),–,–,–,29.8 µM (active),inactive,inactive,–,inactive
Oc1ccc(-c2ccc(O)cc2)cc1,inactive,inactive,inactive,–,inactive,inactive,–,–,–,–
COc1cccc(CCc2ccccc2OCC(CN(C)C)OC(=O)CCC(=O)O)c1 (centres undefined),23.7 µM (active),13.3 µM (active),–,inactive,inactive,inactive,inactive,inactive,inactive,inactive
O=C1NCCN1CCN1CCC(c2cn(-c3ccc(F)cc3)c3ccc(Cl)cc23)CC1,6.68 µM (active),5.96 µM (active),–,15.1 µM (active) and 9.52 µM (active),inactive,–,inactive,29.8 µM (active),–,–
Cc1nc(Nc2ncc(C(=O)Nc3c(C)cccc3Cl)s2)cc(N2CCN(CCO)CC2)n1,18.8 µM (active),18.8 µM (active),–,inactive,–,1.33 µM (active),inactive,–,–,–
COCC(=O)O[C@]1(CCN(C)CCCc2nc3ccccc3[nH]2)CCc2cc(F)ccc2[C@@H]1C(C)C,1.5 µM (active),1.88 µM (active),–,9.52 µM (active),26.6 µM (active),13.3 µM (active),–,–,–,–
Cc1cc2c(C(C)C)c(O)c(O)c(C=O)c2c(O)c1-c1c(C)cc2c(C(C)C)c(O)c(O)c(C=O)c2c1O,9.44 µM (active),9.44 µM (active),–,21.3 µM (active),–,21.1 µM (active),inactive,–,–,9.52 µM [inconclusive] (active)
